The source of these data is the supplement of paper PMC10338343.

± gives the standard deviation. Where only a bound is given, the exact number is not on record here.

The first test relates to MILI (PIWIL2) piRISC loaded with L1MC piRNA (26 nt). Put plainly: pre-steady-state target cleavage rate (min^-1); guide: L1MC piRNA 5'p-UAACUAAAUACUAUGCAAGCUGUAGG; MIWI and MILI are mouse PIWI proteins and EfPiwi is from a freshwater sponge; tags in brackets are library labels; higher = faster piRNA-guided slicing of the target. To be noted: auxiliary factor: 500 nM mouse GTSF1. Summed up:
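Active affinity-purified piRISC (1 nM) loaded with one synthetic guide was mixed with a transcribed, DNA-blocked target RNA library (0.1 nM), with or without 500 nM GTSF1 partner protein, in HEPES–potassium acetate buffer at 33 °C for 0–8 or 0–960 min. Uncleaved targets were sequenced, normalised to depth and to weakly complementary targets, and pooled across three trials, with k3 capped at 0.0001 min^-1. The pre-steady-state cleavage rate was determined with a burst-and-steady-state fit.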
In the case of UCCUGGUAGAGCUUGCAUAGUAUUUAGAUA, the “pre-steady-state target cleavage rate” value stood at 0.14 ± 0.025. On to UCCUGGAUGAGCUUGCUUAGUAUUUAGAAA, for which the “pre-steady-state target cleavage rate” value was determined as 0.0548 ± 0.017. For the sequence UCCUCCUACAGCUUGCAUACUAUUAAGUUA, the “pre-steady-state target cleavage rate” value turned out to be 0.0631 ± 0.019.

With UCCUGGAACAGCUUGCAUAGAUUUUACAAA, the “pre-steady-state target cleavage rate” value is 0.00713 ± 0.0045.

Regarding UCCUGGAUCAGCUUGCUAUGUAUUUAGUAA, the “pre-steady-state target cleavage rate” value worked out at 0.00621 ± 0.0032. For the sequence UCCUGGAACAGCUUGCUAUGUAUUUAGUAA, the “pre-steady-state target cleavage rate” value was 0.0125 ± 0.0054. With UCCUGGAUGUCGAUGCAUAGUAUUUAGAUUA, the “pre-steady-state target cleavage rate” value was 0.0599 ± 0.016. On the same count and under the same terms, the value for UCCUGGAUGUCGAUGCAUAGUAAUAAGUUA was 0.00446 ± 0.0033; that for UCCUCCUACAGCUUGGUAAGUAUUUAGUAA was 0.155 ± 0.025. Still for that read-out and setting: with UCCUGGAACAGCUUGCAUAGGAUUUAGUUA the figure was 0.00777 ± 0.0035. Same read-out and setting: the value for UCCUGGAACAGCUACCAUAGUAUUUAGAAA was 0.0138 ± 0.0052; that for UCCUGGAUGUGCUACCAUAGUAUUUAGAAA was 0.00379 ± 0.0038. With UCCUGCUACAGCUUGCAUAGUAUAUACUUA, the “pre-steady-state target cleavage rate” value was found to be 0.0361 ± 0.011. Turning to UCCUGGAACACCUUGCAUAGUAUUUACAAA, the “pre-steady-state target cleavage rate” value came out at 0.071 ± 0.02. On the same count and under the same terms, the value for UCCUGGAUGUCGAUGCUUAGUAUAUAGUUA was 0.0304 ± 0.0073; that for UCCUGGAACAGCUUGCAUAGUAUUAACAAA was 0.104 ± 0.029. The same measure, in the same setting: with UCCUGGUACUCCUUGCAUAGUAUUUAGUUA the figure was 0.217 ± 0.046; with UCCUGGAACAGCUUGCAAAGUAUUUACUUA, 0.122 ± 0.027. Regarding UCCUCCUACAGCUACGAUAGUAUUUAGAAA, the “pre-steady-state target cleavage rate” value is 0.13 ± 0.029. Same read-out and setting: with UCCUGGAUGUCCUUGGAUAGUAUUUACUUA the figure was 0.014 ± 0.005; with UCCUGGAUGUGCUUGCAUAGUAAUUACUUA, 0.00537 ± 0.0033. Same read-out and setting: the value for UCCUGGAUGUCGUUGUCAUAGUAUUUAGUUA was 0.00743 ± 0.0049; that for UCCUGGAUGAGCUUGCAUAGUAUUAAGUAA was 0.0732 ± 0.021; that for UCCUGGAUCAGCUUGCUAAGUAUUUACAAA was 0.0261 ± 0.0085.

As to UCCUGGAUGUGCUUGCAUUGAAUUUAGUUA, the “pre-steady-state target cleavage rate” value was 0.00465 ± 0.0038. UCCUGGAUGUCGAACGAUAGUAUUUAGUAUA: the “pre-steady-state target cleavage rate” value was under 0.0001. The same measure, in the same setting: with UCCUCCUACAGCUUGCAUUCUAUUUUCAAA the figure was 0.0147 ± 0.0054; with UCCUCCUACAGCUUGCUUAGUAUUUAGAUA, 0.15 ± 0.018; with UCCUGGAACAGCUUGCAUAGAUUUUAGUAA, 0.0259 ± 0.0091. The same measure, in the same setting: the value for UCCUGCUUGUGCUUGCAUAGUAUUUUCAAA was 0.00521 ± 0.0042; that for UCCUGGUACAGCUUGCAUUAGUAUUUAGUUA was 0.017 ± 0.0074; that for UCCUGGAUCAGCUUGCAUACUAUUUAGAUA was 0.0139 ± 0.0058. On the same count and under the same terms, with UCCUGCUACAGCUUGCAUACUAUUUACAAA the figure was 0.0741 ± 0.024.

UCCUGGAACAGCUUGCAUAGUAUAUAGAAA: the “pre-steady-state target cleavage rate” value was determined as 0.0917 ± 0.026. In the case of UCCUGGAACACCUUGCAUAGUUUUUAGUUA, the “pre-steady-state target cleavage rate” value worked out at 0.0237 ± 0.0067. Same read-out and setting: the value for UCCUGGUAGAGCUUGCAUACUAUUUAGUUA was 0.0467 ± 0.011.

Still in this test, the particulars now being: auxiliary factor: none (no GTSF1).
For UCCUGGAUGUCGAACGAAUAGUAUUUAGUUA, the “pre-steady-state target cleavage rate” value was under 0.0001. On the same count and under the same terms, the value for UCCUGGAUGUCGAACGAUAGUAUUUAGAUA was under 0.0001; that for UCCUGGAUGUCGAUCCUUAGUAUUUAGUUA was under 0.0001.
